Measured values taken from PubChem BioAssay AID1347142 (National Center for Advancing Translational Sciences (NCATS), 2019).
Results filed as inconclusive are left out. Where a call stands in place of a potency, no number is given. The source made the active and inactive calls. The call rests on the fitted dose curve; in most records, active means well fitted inhibition curve with a large enough effect; inconclusive means small, poorly fitted or top-dose-only effect; inactive means no such curve, though single readings can be large or run the other way.

Molecular target: N-terminal Xaa-Pro-Lys N-methyltransferase 1 (Homo sapiens) (UniProt Q9BV86)
Sequence (Q9BV86 whole entry, looked up): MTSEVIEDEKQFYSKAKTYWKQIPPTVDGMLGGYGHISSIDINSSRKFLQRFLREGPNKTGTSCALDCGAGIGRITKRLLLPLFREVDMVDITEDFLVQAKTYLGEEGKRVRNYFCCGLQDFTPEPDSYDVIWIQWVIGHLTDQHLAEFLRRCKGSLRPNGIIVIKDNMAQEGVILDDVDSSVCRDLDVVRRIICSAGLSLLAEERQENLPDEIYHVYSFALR
Test: qHTS Assay for Inhibitors of N-terminal methyltransferase 1 (NTMT1): ThioGlo3 Assay Confirmatory Screen, Round 1.
Settings: NTMT1 SAHH-coupled ThioGlo3 fluorescence, 30 min; series mostly up to 56.8 µM
From the text: Assay Submitter (PI): Rong Huang Ph.D, Purdue University, West Lafayette, IN 47907 The N-terminal methytransferase 1 is the first methyltransferase that methylates protein alpha-N-amines and plays an important role in regulating cell mitosis, chromatin interactions and DNA repair. It is observed to be over-expressed in various cancer patient tissues like malignant melanoma and colorectal cancer tissues. Knockdown of NTMT1 in cancer cells causes cell mitotic defects and enhances sensitivity to DNA damaging chemotherapeutics. […] These critical cellular processes in which NTMT1 is implicated, coupled with emerging links to cellular dysfunction, strengthen the inference that NTMT1 is a compelling novel anticancer target. Progress have been made in understanding the molecular properties of NTMT1 and the biological consequences of protein alpha-N-terminal methylation, but there are no specific small molecule probes available for NTMT1 to fully characterize its MTase activity. To address this unmet need, a panel of assay is created and established to enable quantitative high-throughput screening (qHTS) for novel, potent, and selective small molecule NTMT1 inhibitors. Two orthogonal qHTS that use different reagents (ThioGlo vs. MTaseGlo) are developed for primary robotic screening against the NCATS chemical library of more than 400,000 small molecules. Identified inhibitors are reacquired, validated, and further characterized. […] Early Translation Branch (ETB) National Center for Advancing Translational Sciences (NCATS) National Institute of Health (NIH)
Materials: NTMT1 enzyme, substrate SPKRIA, control peptide RCC1-6 is provided by the Huang laboratory. ThioGlo3 Assay: In brief, 125nM NTMT1 enzyme was dispensed into a 1536-well assay plate with Aurora Discovery BioRAPTR Flying Reagent Dispenser (FRD, Beckton-Dickenson). Compounds (at various concentration) or 1uM RCC1-6 (SPKRIA) control were transferred to the assay plate using the Kalypsys 1536-pintool apparatus. After 1 min of room temperature incubation, 1uL of substrate (100uM SAM, 10uM SAHH, 15uM ThioGlo3) was added to the wells bringing the final assay volume to 4uL. Initial (background) fluorescence readout (EX: 340nm, EM: 450nm) was then detected using the PerkinElmer ViewLux microplate imager and a final fluorescence readout was taken after 30 min of room temperature incubation. The data was normalized to the background fluorescence.
Further: nearly all actives have a fitted effect of over 80% in size.
Potency means the concentration at half of the fitted maximal effect.

Row | SMILES | Potency
1 | Nc1ncnc2c1ncn2[C@@H]1O[C@@H]2CO[P@](=O)(S)O[C@H]2[C@H]1O | inactive
2 | Nc1ncnc2c1ncn2[C@@H]1O[C@H](COP(=O)(O)CP(=O)(O)O)[C@@H](O)[C@H]1O | inactive
3 | Nc1ncnc2c1ncn2[C@@H]1O[C@H](COP(=O)(O)OP(=O)(O)OP(=O)(O)O)[C@H]2OC3(O[C@H]21)C([N+](=O)[O-])=CC(=[N+]([O-])[O-])C=C3[N+](=O)[O-] (stereo partly drawn) | inactive
4 | Nc1ncnc2c1nc(Sc1ccc(Cl)cc1)n2[C@@H]1O[C@@H]2COP(O)(=S)O[C@H]2[C@H]1O (stereo partly drawn) | inactive
5 | COc1cc2nc(N3CCCN(C)CC3)nc(N(C)C3CCN(C)CC3)c2cc1OC | 24.1 µM (active)
6 | CCN(CC)c1ncnc2c1ncn2[C@@H]1O[C@H](COP(=O)(O)OP(=O)(O)C(Br)(Br)P(=O)(O)O)[C@@H](O)[C@H]1O | inactive
7 | CCNC(=O)[C@H]1O[C@@H](n2cnc3c(N)ncnc32)[C@H](O)C1O (stereo partly drawn) | inactive
8 | Nc1ncnc2c1ncn2[C@@H]1O[C@@H]2COP(O)(=S)O[C@H]2[C@H]1O (stereo partly drawn) | inactive
